Z-score data for 13 compounds are collected here from PubChem BioAssay.

Experiment [1] is described as follows: compound effects on lung adenocarcinoma cell viability – A549, calcein-AM fluorescence, 48 h, basal, profiling panel (AID 1162). Particulars: higher = more signal.
The nature of experiment [2]: compound effects on differentiated 3T3-L1 adipocyte viability – cell-based, 3T3-L1 adipocytes, calcein-AM fluorescence, 48 h, basal, profiling panel (AID 1163). To be noted: 3T3-L1 adipocytes viability, higher = more signal.
Experiment [3] is described as follows: compound effects on hepatocellular carcinoma cell viability – HepG2, calcein-AM fluorescence, 48 h, basal, profiling panel (AID 1164). Particulars: higher = more signal.
A short description of experiment [4]: compound effects on multiple myeloma cell viability – MM1S, calcein-AM fluorescence, 48 h, basal, profiling panel (AID 1165).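 Further: viability of MM1S multiple myeloma cells under basal unstimulated conditions.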 To be noted: higher = more signal.
The nature of experiment [5]: calcein-AM signal in unstimulated myeloma cells – cell-based, calcein-AM fluorescence, 48 h, PK04 Diversity Set, profiling panel (AID 1166).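 Further: cells grown under basal conditions without added stimulus.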 Particulars: RPMI8226 myeloma viability, higher = more signal.
Experiment [6] can be described thus: JC-1 mitochondrial signal, unstimulated HepG2 cells – cell-based, JC-1 fluorescence, 24 h, 100 nL compound, profiling panel (AID 1167). Particulars: HepG2 mitochondrial potential, higher = more signal.
Experiment [7] is described as follows: JC-1 mitochondrial signal, unstimulated adipocytes – cell-based, JC-1 fluorescence, 3T3-L1 adipocytes, 24 h, 100 nL compound, profiling panel (AID 1168). Particulars: JC-1 mitochondrial fluorescence, higher = more signal, called active from +8 up or from −8 down.
A short description of experiment [8]: JC-1 mitochondrial signal, unstimulated myeloma cells – cell-based, JC-1 fluorescence, RPMI8226, 24 h, 100 nL compound, profiling panel (AID 1169). Particulars: JC-1 mitochondrial potential fluorescence, higher = more signal.
The nature of experiment [9]: JC-1 mitochondrial signal, unstimulated MM1S myeloma – cell-based, JC-1 fluorescence, 24 h, 100 nL compound, profiling panel (AID 1170). To be noted: MM1S mitochondrial potential, higher = more signal.
A short description of experiment [10]: resazurin metabolic signal in A549 cells – cell-based, resazurin fluorescence, 24 h, PK04 Diversity Set, profiling panel (AID 1171). Particulars: A549 viability, higher = more signal, called active from +8 up or from −8 down. In general terms: Resazurin is reduced to fluorescent resorufin, in cell work by metabolically active cells.

Active and inactive are the calls of the source.
Further: test concentration not given here.

Regarding `O=C1CCCC=C1C(O)COCc1ccccc1` (stereo not given), the z-score in experiment [1] is 0.384; in experiment [2] it was -1.41; in experiment [3], -1.13; in experiment [4] it was -0.265; in experiment [5], 0.729; in [6] it was -0.143. The z-score in experiment [7] was -0.649 (inactive); in [8], 0.728; in experiment [9] it was -0.0651; in [10], 0.0235 (inactive).
As to `COc1ccc(COC(=O)NN=C2C[C@@H](O)[C@@H](O)[C@@H]3[C@@H]4C(=O)N(C(C)(C)C)C(=O)[C@@H]4CC[C@@H]23)cc1`, the z-score in [1] was 0.901; in [2], 0.514; in [3], -0.777; in experiment [4] it was 0.569; in [5], -0.448; in [6], -1.08. Moreover, the z-score in experiment [7] is -1.14 (inactive); in [8] it was -0.379; in experiment [9] it was 0.34; in experiment [10], 0.259 (inactive).
`COc1ccc(O[C@H]2C=C[C@@H](c3ccccc3)O[C@@H]2COC(=O)NCc2cccc3ccccc23)cc1`: the z-score in experiment [1] is 0.152; in [2], 0.0831; in experiment [3] it was -0.833; in experiment [4], -1.23; in experiment [5] it was -0.0376; in experiment [6] it was 0.194. Also, the z-score in [7] was -0.351 (inactive); in experiment [8], 0.396; in experiment [9] it was -0.225; in experiment [10], 0.618 (inactive).
Regarding `CC(C)=NO[C@@H](C)c1cn([C@H](CO)Cc2ccccc2)nn1`, the z-score was 0.308 in experiment [1]; 0.343 in [2]; 1.17 in [3]; 0.182 in experiment [4]; -0.428 in [5]; 0.614 in experiment [6]. The z-score in [7] was 0.0209 (inactive); in [8], 0.386; in experiment [9], 0.514; in experiment [10], -1.35 (inactive).
Regarding `CO[C@@H]1COC(=O)CC=C[C@H](C)[C@H](OC)COC(=O)[C@@H]2CCCN2C(=O)CC=C[C@H]1C`, the z-score in experiment [1] is -0.125; in experiment [2] it was 0.846; in [3] it was -0.138; in [4] it was 0.0805; in experiment [5], -0.822; in [6], 1.07. Moreover, the z-score was 0.332 (inactive) in experiment [7], 0.114 in [8], 1.03 in [9] and -0.541 (inactive) in experiment [10].
For `CCN1C(=O)[C@H]2[C@H]3[C@H](O)[C@H](O)CC(=NOC[C@@H](O)[C@H]4O[C@@H]5OC(C)(C)O[C@@H]5[C@H]4O)[C@@H]3CC[C@H]2C1=O`, the z-score was 0.725 in [1]; -0.532 in experiment [2]; 0.282 in experiment [3]; 0.388 in experiment [4]; 0.12 in experiment [5]; 0.0654 in [6]. Moreover, the z-score is 0.141 (inactive) in experiment [7], 0.71 in experiment [8], -0.481 in experiment [9] and -0.794 (inactive) in [10].
Regarding `CC(C)[C@H](NC(=O)OC(C)(C)C)[C@@H](O)CC(=O)C(C)(C)C`, the z-score in experiment [1] is -0.0305; in experiment [2], -1.02; in experiment [3], 0.483; in [4], 0.514; in experiment [5] it was -0.0779; in experiment [6], 0.136. Further, the z-score in [7] is -0.148 (inactive); in experiment [8] it was -0.988; in experiment [9], -1.13; in experiment [10], -0.242 (inactive).
Take `CO[C@@H]1COC(=O)[C@@H]2CCCN2C(=O)[C@@H](C)COC(=O)CCC[C@H]1C`: the z-score in [1] is -0.0294; in experiment [2], -0.0132; in experiment [3], 0.586; in experiment [4], -0.407; in [5] it was 0.498; in experiment [6], -0.189. For the same compound, the z-score in experiment [7] is -2.2 (inactive); in experiment [8], -0.0065; in [9], -1.2; in experiment [10] it was -1.07 (inactive).
As for `C#CCCCON=C1C[C@@H](O)[C@@H](O)[C@@H]2[C@@H]3C(=O)N(CC)C(=O)[C@@H]3CC[C@H]12`, the z-score in [1] was -0.662; in experiment [2] it was -0.751; in experiment [3] it was 0.0801; in experiment [4], 0.489; in [5] it was 0.516; in experiment [6], -0.58. Moreover, the z-score in [7] was -0.625 (inactive); in [8] it was -0.569; in [9], -0.533; in experiment [10], -0.479 (inactive).
`CC(C)CON=C1[C@H]2CCn3c(=O)n(C)c(=O)n3[C@H]2[C@H](O)[C@@H]2O[C@H]12`: the z-score in [1] is 0.543; in experiment [2], 0.632; in experiment [3], 0.361; in experiment [4], 0.191; in [5] it was -0.441; in experiment [6], -0.383. For the same compound, the z-score is -0.444 (inactive) in [7], -0.581 in [8], 0.0994 in experiment [9] and -0.143 (inactive) in [10].
With `COc1ccc(O[C@H]2C=C[C@@H](C#Cc3ccccc3)O[C@@H]2CO)cc1`, the z-score in experiment [1] was -0.167; in experiment [2], 0.956; in experiment [3], -1.03; in experiment [4] it was -3.57; in experiment [5], -3.67; in [6], -1.19. The z-score in experiment [7] was -0.252 (inactive); in experiment [8] it was -0.891; in experiment [9] it was -1.46; in experiment [10] it was 0.447 (inactive).
Turning to `CCCNC(=O)OC[C@H]1O[C@H](CCON=C2C[C@@H](O)[C@@H](O)[C@@H]3[C@@H]4C(=O)N(CC)C(=O)[C@@H]4CC[C@@H]23)C=C[C@@H]1Oc1ccc(OC)cc1`, the z-score in experiment [1] was 0.778; in [2], 0.206; in experiment [3], -0.652; in [4] it was -1.61; in experiment [5], 0.141; in [6] it was -1.18. Moreover, the z-score in [7] was -0.245 (inactive); in [8], 0.195; in experiment [9], -0.39; in experiment [10] it was -0.454 (inactive).
For `C=CC[C@@H]1C=C[C@H](ON=C[C@@H](NS(=O)(=O)c2ccc(C)cc2)[C@H](C)C=CCC(=O)OC)[C@@H](CO)O1`, the z-score is 0.309 in experiment [1]; 0.359 in experiment [2]; 0.405 in experiment [3]; 0.465 in experiment [4]; -0.915 in experiment [5]; -0.836 in experiment [6]. The z-score in experiment [7] was -0.959 (inactive); in experiment [8], 0.117; in experiment [9], -0.979; in [10], -1.03 (inactive).
